The values below come from PubChem BioAssay AID686978 (National Center for Advancing Translational Sciences (NCATS), 2013).

Structures are written as SMILES. In all, about 420,000 compounds went through this assay and about 64,000 (15%) were called active. About 27% were inconclusive and are not listed. The call rests on the fitted dose curve; in most records, active means well fitted inhibition curve with a large enough effect; inconclusive means small, poorly fitted or top-dose-only effect; inactive means flat fitted curve, though single readings scatter. A selection follows. Where a call stands in place of a potency, no number is given.
Potency means the concentration at half of the fitted maximal effect.

The experiment in a line: qHTS for Inhibitors of human tyrosyl-DNA phosphodiesterase 1 (TDP1): qHTS in cells in absence of CPT. Further: nearly all actives have a fitted effect of over 55% in size. As to conditions: DT40 Tdp1-/- hTDP1 cells, no CPT, ATP luminescence, 48 h; activity change, negative = growth inhibition: at 46.2 µM (top of the series). In short, it runs like this:
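Growth kinetics read by CellTiter-Glo luminescence after ≥48 hr at 37 °C. Cells: DT40 Tdp1-/- stably carrying human TDP1, 400 per well, compound exposure in the absence of CPT (DMSO vehicle).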
For `O=C(CCNS(=O)(=O)c1ccccc1)NCCCc1ccccc1`, the Potency result is “inactive”. `Cc1c(C(=O)Nc2cccc(S(=O)(=O)N3CCOCC3)c2)oc2ccccc12`: the Potency is 20.6 µM (active). Take `O=C(CCN1C(=O)c2ccccc2C1=O)NCCCn1ccnc1`: the Potency entry is “inactive”.

As for `O=C(NCc1ccccc1)C1CCN(C(=O)Cc2ccccc2)CC1`, the Potency result is “inactive”. Regarding `CC1=C(C(=O)OC2CCCCC2)C(c2cccnc2)n2ncnc2N1` (stereo unspecified), the Potency was 20.6 µM (active). Take `CC(=O)NS(=O)(=O)c1ccc(NC(=S)NC(=O)C(C)(C)C)cc1`: the Potency result is “inactive”. With `CC(=O)N1CCSc2ccc(S(=O)(=O)N3CCC(C)CC3)cc21`, the Potency was 14.6 µM (active).

`CC1Cc2cc(/C(O)=C3\C(=O)C(=O)N(CCN4CCOCC4)C3c3ccccc3F)ccc2O1` (stereo unspecified): the Potency result was “inactive”. With `CSc1ncc(C(=O)NCCCc2ccccc2)c(C)n1`, the Potency entry was “inactive”. As for `Cc1cccn2c(=O)nc(SCC(=O)NCc3ccccc3Cl)nc12`, the Potency entry was “inactive”. For `COc1ccccc1CNS(=O)(=O)CC12CCC(CC1=O)C2(C)C` (stereo unspecified), the Potency entry was “inactive”.

In the case of `COc1cccc(Cn2c(=O)cnc3cncnc32)c1`, the Potency is 0.731 µM (active). As for `O=C(NC1CCCC1)C1c2ccccc2OCC(=O)N1CC(F)(F)F` (stereo unspecified), the Potency entry is “inactive”. For `O=C(COC(=O)c1ccccc1OCCOc1ccccc1)Nc1cccc(Br)c1`, the Potency result was “inactive”. With `O=S(=O)(c1ccccc1)N1CN(Cc2ccc(F)cc2)c2nc3ccccc3nc21` the entry was “inactive”. In the case of `O=C(Cc1ccsc1)N1CCN(S(=O)(=O)c2cc(C(F)(F)F)cc(C(F)(F)F)c2)CC1`, the Potency entry was “inactive”. As for `O=C1NC[C@H](CCCCN2C[C@H](Cc3ccc(O)cc3)N(CC3CCCCC3)C(=O)C2=O)N(CCc2ccccc2)C1=O`, the Potency entry is “inactive”. In the case of `CN=c1scc(-c2cc(OC)ccc2OC)n1/N=C/c1c(C)[nH]c2ccccc12`, the Potency is 16.4 µM (active).

As to `CC(C)Cn1c(SCC(=O)Nc2ccc(Cl)cc2F)nc(O)cc1=O`, the Potency entry is “inactive”. For `Cc1cccc(OCCC(=O)OCc2csc(CC(=O)Nc3ccccc3C)n2)c1`, the Potency entry is “inactive”. Consider `CC1CN(Cc2ccco2)C(=S)N(c2ccccc2)C1=O` (stereo unspecified), for which the Potency entry was “inactive”. Turning to `CCOc1ccc(C2C3=C(CCCC3=O)N(CC(=O)O)C3=C2C(=O)CCC3)cc1`, the Potency result is “inactive”.

`Cc1occc1C(=O)NC1CCCN(Cc2ccc(CC(C)C)cc2)C1` (stereo unspecified): the Potency was 20.6 µM (active).

With `CC(OC(=O)c1ccc2ccccc2n1)C(=O)c1ccccc1` (stereo unspecified), the Potency entry is “inactive”. For `COc1ccc(C(=O)OCC(=O)Nc2cccc(C(C)=O)c2)cc1OC`, the Potency result was “inactive”. For the compound `Cc1cc(C)c(-c2csc(NC(=O)CCCc3nc4ccccc4c(=O)[nH]3)n2)c(C)c1`, the Potency is 8.2 µM (active). On to `O=C(/C=C/c1cc2c(cc1Br)OCO2)NCc1ccc(Cl)cc1`, for which the Potency entry was “inactive”. As to `O=C(CSc1ccccc1)Nc1ccc(C(=O)Nc2cccc(O)c2)cc1`, the Potency result was “inactive”. Consider `CC(Sc1nnc(-c2cccs2)n1C1CC1)C(=O)NCC1CCCO1` (stereo unspecified), for which the Potency result was “inactive”. Then `CCN(C(=O)CSc1nnc2ccccn12)C1CCS(=O)(=O)C1` (stereo unspecified), with “inactive”; and `O=C(CSc1nnc(Nc2ccccc2)s1)Nc1cccnc1Cl`, with “inactive”; and `CCOC(=O)C(=O)Nc1nc(-c2ccccc2)c(CC)s1`, with “inactive”. Then `Cc1cccc(C(=O)NCC(=O)OCC(=O)N2CC3(C)CC2CC(C)(C)C3)c1` (stereo unspecified), with “inactive”. In the case of `CC(=O)Cc1nsc(NC(=O)c2csc3c2CCCC3)n1`, the Potency result was “inactive”. For the compound `O=C(OCCN=C1NS(=O)(=O)c2ccccc21)c1cccc([N+](=O)[O-])c1`, the Potency result was “inactive”. Consider `Cc1nc2ccn(Cc3cccs3)c(=O)c2cc1C(=O)NCc1ccc(Cl)cc1`, for which the Potency was 16.4 µM (active). With `COc1ccc(C)cc1-n1c(-c2ccc(C)cc2)cc2c1CC(C)(C)CC2=O` the figure was 8.2 µM (active); with `O=C(CSCc1ccccc1)N1CCc2ccccc21`, “inactive”; with `O=C(NCc1ccco1)c1nn2cccnc2c1Cl`, “inactive”. With `Cc1ccc(N2C(=O)CC(Sc3ncn[nH]3)C2=O)cc1` (stereo unspecified), the Potency is 4.61 µM (active).

For `COc1cccc2c1OCC1COc3c(c(=O)n(C)c(=O)n3C)C21` (stereo unspecified), the Potency result was “inactive”. `Cc1cccc(C(=O)NCCCN2CCCC2=O)c1`: the Potency result was “inactive”. As to `Cc1ccc(S(=O)(=O)c2nc(-c3cccs3)oc2N2CCCCC2)cc1`, the Potency was 23.1 µM (active).

In the case of `Cn1cc([N+](=O)[O-])c(C(=O)Nc2ccc3c(c2)OCCO3)n1`, the Potency entry is “inactive”. `OC[C@@H]1O[C@H](n2cnc3c(SCc4ccccc4)ncnc32)[C@H](O)[C@H]1O`: the Potency was 11.2 µM (active). With `Cc1ccc(-n2ncc3c(N4CCC(C(N)=O)CC4)ncnc32)cc1`, the Potency result was “inactive”. Consider `CC(=O)Nc1ccc(S(=O)(=O)Nc2cccc(NC(=O)C(C)(C)C)c2)cc1`, for which the Potency entry was “inactive”. With `CCOc1ccc(/C=N/NC(=O)CSc2ccccn2)cc1O` the entry was “inactive”; with `O=C(Nc1ccccc1Cl)c1ccccc1S(=O)(=O)c1ccccc1[N+](=O)[O-]`, “inactive”; with `COc1ccc(/C=N/OCC(=O)N(Cc2ccccc2)c2ccccc2C(=O)O)cc1`, “inactive”.

`Cn1c(CNC(=O)C(C)(C)C)nc2ccccc21`: the Potency result was “inactive”. As to `COC(=O)Nc1ccc(S(=O)(=O)Nc2cc(OC)nc(OC)n2)cc1`, the Potency entry was “inactive”. For `COc1ccccc1CCNC(=O)c1cccn1-c1nnc(N2CCCCC2)s1`, the Potency is 1.64 µM (active). Then `Cc1ccccc1N1CCN(CCCN2C(=O)C3CCCCN3C2=O)CC1` (stereo unspecified), with “inactive”. With `Cc1ccc(NC(=O)c2nc[nH]c2C(=O)N2CCCCC2)c(C(=O)c2ccccc2)c1`, the Potency entry was “inactive”. As to `Cc1ccc(C(=O)N/C(=C/C=C/c2ccccc2)C(=O)NCc2ccco2)cc1`, the Potency entry is “inactive”. Then `CC(=O)Nc1ccc(NC(=O)C2CCCN2S(=O)(=O)c2cccc(C(F)(F)F)c2)cc1` (stereo unspecified), with “inactive”. With `O=C(Nc1cccc(C(=O)N2CCCC2)c1)c1ccccc1` the entry was “inactive”.

Take `CSc1nc(-c2ccc(F)cc2)nc2c1Cc1c(CO)cnc(C)c1O2`: the Potency result is “inactive”. In the case of `Cc1ccc(N2C(=O)C3C4C=CC(CC4)C3C2=O)cc1Br` (stereo unspecified), the Potency entry was “inactive”.

Turning to `CCc1c(C)c2ccc(OC3CCCCC3=O)cc2oc1=O` (stereo unspecified), the Potency result was “inactive”. Then `CC(O)c1nc2c(c(=O)n(C)c(=O)n2C)n1C` (stereo unspecified), with “inactive”. For the compound `COc1ccc(Cl)cc1NC(=O)CN1CCN(C(=O)N2CCOCC2)CC1`, the Potency entry is “inactive”. With `O=C(NCCS(=O)(=O)N1CCN(c2ccccc2)CC1)c1ccco1` the entry was “inactive”. On to `CCOC(=O)N1CCN(S(=O)(=O)c2ccc(OC)cc2)CC1`, for which the Potency result is “inactive”. In the case of `COC(=O)[C@@H]1C[C@@]2(O)[C@H](O)[C@H](O)[C@H](O)C[C@H]2N1Cc1ccc(C)s1`, the Potency result was “inactive”.

For the compound `COc1cc(/C=C(\C#N)C(=O)Nc2ccc3ccccc3c2)c([N+](=O)[O-])cc1OC`, the Potency result is “inactive”. Turning to `Cc1cccc(NC(=O)c2sc3nc4c(c(-c5ccco5)c3c2N)CCC4)c1`, the Potency is 25.9 µM (active). Turning to `c1ccc(-c2cc(-c3ccccc3)[nH]n2)cc1`, the Potency entry is “inactive”. As to `COc1ccc(OCCCC(=O)OC(C)C(=O)Nc2ccccc2[N+](=O)[O-])cc1` (stereo unspecified), the Potency entry was “inactive”. `COc1ccc(NC(=O)c2c(SC)nsc2SC)cc1`: the Potency result was “inactive”.
